“And” between values parts separate entries of the source, which are not always exact repeats. Identical values can stand only once. The whole screen tested about 5,500 compounds, of which about 2,000 (36%) were called active. About 18% were inconclusive and are not listed. Cut-off read from the data, not from the text of the source: active = normalized growth mostly below about 0.91 (no sharp cut-off); inconclusive = no clear call, values can overlap the other calls; inactive = mostly above about 0.92. The list shows a part of the results.
Assay: chemical genetic growth profiling, strain panel (AID 1159580);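 note: tested at 20 µM; growth read once vehicle control cultures reached saturation at 30 °C; 1 = growth at the plate median or of vehicle wells; lower values mean less growth of the strain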
Settings: S. cerevisiae deletion strains, growth OD

Measured: normalized growth

Cc1cccc(C)c1OCC(C)N (stereo not drawn)
inactive: locus YAL013W, strain DEP1, stronger effect = lower value 0.993 | locus YAL021C, strain ccr4, stronger effect = lower value 0.986 | locus YAL026C, strain drs2, stronger effect = lower value 1.01 | locus YAL030W, strain snc1, stronger effect = lower value 1 | locus YAL040C, strain CLN3, stronger effect = lower value 0.998 | locus YBL061C, strain skt5, stronger effect = lower value 1 | locus YBR009C, strain hhf1, stronger effect = lower value 1.01 | locus YBR021W, strain FUR4, stronger effect = lower value 0.997 | locus YBR023C, strain chs3, stronger effect = lower value 1 | locus YBR171W, strain sec66, stronger effect = lower value 1.02 | locus YBR229C, strain ROT2, stronger effect = lower value 0.998 | locus YBR231C, strain swc5, stronger effect = lower value 1.02 | locus YBR279W, strain paf1, stronger effect = lower value 1.01 | locus YCL011C, strain gbp2, stronger effect = lower value 1 | locus YCL016C, strain dcc1, stronger effect = lower value 1.01 | locus YCL029C, strain bik1, stronger effect = lower value 0.987 | locus YCL061C, strain MRC1 (second series), stronger effect = lower value 0.997 | locus YCL061C, strain MRC1, stronger effect = lower value 1.01 | locus YCL069W, strain vba3, stronger effect = lower value 1.01 | locus YCR088W, strain abp1, stronger effect = lower value 1 | locus YDL005C, strain med2, stronger effect = lower value 1.01 | locus YDL035C, strain GPR1, stronger effect = lower value 1 | locus YDL040C, strain nat1, stronger effect = lower value 1.01 | locus YDL074C, strain BRE1, stronger effect = lower value 1.05 | locus YDL101C, strain DUN1, stronger effect = lower value 1.02 | locus YDL134C, strain PPH21, stronger effect = lower value 0.983 | locus YDL185W, strain tfp1, stronger effect = lower value 0.95 | locus YDL192W, strain arf1, stronger effect = lower value 0.991 | locus YDR001C, strain nth1, stronger effect = lower value 1 | locus YDR069C, strain doa4, stronger effect = lower value 1.01 | locus YDR101C, strain arx1, stronger effect = lower value 0.996 | locus YDR137W, strain rgp1, stronger effect = lower value 1.01 | locus YDR159W, strain sac3, stronger effect = lower value 1.01 | locus YDR162C, strain NBP2, stronger effect = lower value 0.979 | locus YDR195W, strain ref2 0.998 | locus YDR297W, strain sur2, stronger effect = lower value 1.01 | locus YDR318W, strain mcm21, stronger effect = lower value 0.99 | locus YDR334W, strain swr1, stronger effect = lower value 1.01 | locus YDR335W, strain msn5, stronger effect = lower value 1.01 | locus YDR363W, strain ESC2, stronger effect = lower value 0.97 | locus YDR388W, stronger effect = lower value 1.01 | locus YDR392W, strain spt3, stronger effect = lower value 1.01 | locus YDR502C, strain sam2, stronger effect = lower value 1 | locus YEL003W, strain gim4, stronger effect = lower value 1.01 | locus YEL037C, strain rad23, stronger effect = lower value 0.992 | locus YEL061C, strain CIN8 (second series), stronger effect = lower value 1 | locus YEL061C, strain CIN8, stronger effect = lower value 0.991 | locus YER002W, strain NOP16, stronger effect = lower value 1.01 | locus YER015W, strain faa2, stronger effect = lower value 1.02 | locus YER016W, strain bim1, stronger effect = lower value 1.01 | locus YER110C, stronger effect = lower value 0.98 | locus YER111C, strain swi4, stronger effect = lower value 1.02 | locus YER155C, strain BEM2 (second series), stronger effect = lower value 1.02 | locus YER155C, strain BEM2, stronger effect = lower value 0.999 | locus YER167W, strain BCK2, stronger effect = lower value 1.01 | locus YFR010W, strain ubp6, stronger effect = lower value 1.02 | locus YGL078C, strain dbp3, stronger effect = lower value 0.977 | locus YGL086W, strain mad1, stronger effect = lower value 1.01 | locus YGL167C, strain pmr1, stronger effect = lower value 1 | locus YGL173C, strain kem1, stronger effect = lower value 1.02 | locus YGL227W, strain vid30, stronger effect = lower value 1.01 | locus YGL240W, strain doc1, stronger effect = lower value 1.02 | locus YGL248W, strain PDE1, stronger effect = lower value 1.01 | locus YGL253W, strain hxk2, stronger effect = lower value 1.01 | locus YGR135W, strain pre9, stronger effect = lower value 0.975 | locus YGR252W, strain gcn5, stronger effect = lower value 1.01 | locus YHR013C, strain ard1, stronger effect = lower value 1.01 | locus YHR027C, strain rpn1, stronger effect = lower value 1.01 | locus YHR030C, strain SLT2, stronger effect = lower value 0.977 and 0.988 | locus YHR079C, strain IRE1 (second series), stronger effect = lower value 0.983 | locus YHR079C, strain IRE1, stronger effect = lower value 0.994 | locus YHR094C, strain hxt1, stronger effect = lower value 0.999 | locus YHR129C, strain ARP1, stronger effect = lower value 0.999 | locus YHR142W, strain chs7, stronger effect = lower value 1 | locus YHR200W, strain rpn10, stronger effect = lower value 0.973 | locus YIL066C, strain RNR3, stronger effect = lower value 1.01 | locus YIL073C, strain SPO22, stronger effect = lower value 0.862 | locus YIL125W, strain kgd1, stronger effect = lower value 0.995 | locus YIR030C, strain dcg1, stronger effect = lower value 0.987 | locus YJL092W, strain hpr5, stronger effect = lower value 1.01 | locus YJL095W, strain BCK1 (second series), stronger effect = lower value 1 | locus YJL095W, strain BCK1, stronger effect = lower value 1.05 and 0.977 | locus YJL115W, strain asf1, stronger effect = lower value 1.01 | locus YJL129C, strain trk1, stronger effect = lower value 1.02 | locus YJL134W, strain LCB3, stronger effect = lower value 0.987 | locus YJL154C, strain vps35, stronger effect = lower value 1.01 | locus YJL164C, strain tpk1, stronger effect = lower value 1.01 | locus YJL166W, strain qcr8, stronger effect = lower value 1 | locus YJL168C, strain set2, stronger effect = lower value 0.997 | locus YJL187C, strain SWE1 (second series), stronger effect = lower value 1.01 | locus YJL187C, strain SWE1, stronger effect = lower value 1 | locus YJR043C, strain POL32, stronger effect = lower value 1 | locus YJR066W, strain TOR1, stronger effect = lower value 0.96

Source: PubChem BioAssay AID1159580 (chemical genetic matrix, 2015)
